# Reference: ChEMBL document CHEMBL1961873, “Compounds: GSK PKIS; Assays: Nanosyn kinase panel” (2012)
# Tests used:
# [1] = target: T1, Tyrosine-protein kinase receptor TYRO3 (Homo sapiens) (UniProt Q06418); details: at 1 µM
# T1 sequence (whole entry): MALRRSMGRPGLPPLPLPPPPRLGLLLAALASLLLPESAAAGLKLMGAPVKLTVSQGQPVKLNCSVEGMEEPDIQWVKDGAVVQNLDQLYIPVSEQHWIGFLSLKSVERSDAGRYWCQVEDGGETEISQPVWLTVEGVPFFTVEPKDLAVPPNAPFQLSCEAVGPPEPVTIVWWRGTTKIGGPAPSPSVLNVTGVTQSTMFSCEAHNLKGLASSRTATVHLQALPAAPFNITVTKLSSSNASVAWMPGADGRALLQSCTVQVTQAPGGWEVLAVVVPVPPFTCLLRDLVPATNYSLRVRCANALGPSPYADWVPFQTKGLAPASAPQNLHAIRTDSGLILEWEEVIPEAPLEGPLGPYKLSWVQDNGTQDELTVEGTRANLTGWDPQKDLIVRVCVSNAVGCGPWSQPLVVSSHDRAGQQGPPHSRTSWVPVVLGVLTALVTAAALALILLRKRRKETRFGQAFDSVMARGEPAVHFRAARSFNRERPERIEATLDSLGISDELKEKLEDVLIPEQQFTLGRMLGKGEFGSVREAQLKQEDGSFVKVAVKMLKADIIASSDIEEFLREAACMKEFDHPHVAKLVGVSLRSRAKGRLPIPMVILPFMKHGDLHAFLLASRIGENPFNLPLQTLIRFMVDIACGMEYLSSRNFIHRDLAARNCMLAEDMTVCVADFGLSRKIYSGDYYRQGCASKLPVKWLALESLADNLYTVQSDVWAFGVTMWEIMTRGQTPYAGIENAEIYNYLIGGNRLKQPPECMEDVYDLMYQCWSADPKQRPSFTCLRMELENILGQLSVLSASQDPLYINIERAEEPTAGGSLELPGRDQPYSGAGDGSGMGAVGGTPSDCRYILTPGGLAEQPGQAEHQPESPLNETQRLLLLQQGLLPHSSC
# [2] = target: Tyrosine-protein kinase Yes (Homo sapiens) (UniProt P07947); details: at 0.1 µM
# [3] = target: Tyrosine-protein kinase Yes (Homo sapiens) (UniProt P07947); details: at 1 µM
# [4] = target: T2, Tyrosine-protein kinase ZAP-70 (Homo sapiens) (UniProt P43403); details: at 0.1 µM
# T2 sequence (whole entry): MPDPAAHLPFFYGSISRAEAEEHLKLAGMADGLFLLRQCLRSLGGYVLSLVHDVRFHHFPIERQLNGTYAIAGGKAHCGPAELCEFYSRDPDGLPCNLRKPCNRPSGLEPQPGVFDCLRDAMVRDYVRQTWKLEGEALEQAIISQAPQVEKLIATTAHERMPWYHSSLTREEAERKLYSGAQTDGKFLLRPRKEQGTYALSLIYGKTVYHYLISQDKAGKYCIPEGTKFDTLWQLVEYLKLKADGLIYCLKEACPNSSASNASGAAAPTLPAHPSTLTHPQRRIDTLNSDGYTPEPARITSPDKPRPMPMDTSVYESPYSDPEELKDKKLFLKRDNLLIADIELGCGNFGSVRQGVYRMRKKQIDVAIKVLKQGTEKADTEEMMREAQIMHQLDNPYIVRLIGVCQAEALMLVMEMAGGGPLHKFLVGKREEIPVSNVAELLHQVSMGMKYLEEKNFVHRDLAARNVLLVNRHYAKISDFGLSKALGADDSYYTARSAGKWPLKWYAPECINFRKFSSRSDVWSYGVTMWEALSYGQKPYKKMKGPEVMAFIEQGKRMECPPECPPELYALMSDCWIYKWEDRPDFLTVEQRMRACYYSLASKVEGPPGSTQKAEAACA
# [5] = target: T2, Tyrosine-protein kinase ZAP-70 (Homo sapiens); details: at 1 µM
# [6] = target: Serine/threonine-protein kinase B-raf (Homo sapiens) (UniProt P15056); details: at 0.1 µM
# [7] = target: Serine/threonine-protein kinase B-raf (Homo sapiens) (UniProt P15056); details: at 1 µM
# [8] = tested on: Serine/threonine-protein kinase B-raf (Homo sapiens), P15056 [V600E]; details: at 0.1 µM
# [9] = tested on: Serine/threonine-protein kinase B-raf (Homo sapiens), P15056 [V600E]; details: at 1 µM
# [10] = target: RAF proto-oncogene serine/threonine-protein kinase (Homo sapiens) (UniProt P04049); details: at 0.1 µM
# [11] = target: RAF proto-oncogene serine/threonine-protein kinase (Homo sapiens) (UniProt P04049); details: at 1 µM
# [12] = target: T3, Interleukin-1 receptor-associated kinase 4 (Homo sapiens) (UniProt Q9NWZ3); details: at 0.1 µM
# T3 sequence (whole entry): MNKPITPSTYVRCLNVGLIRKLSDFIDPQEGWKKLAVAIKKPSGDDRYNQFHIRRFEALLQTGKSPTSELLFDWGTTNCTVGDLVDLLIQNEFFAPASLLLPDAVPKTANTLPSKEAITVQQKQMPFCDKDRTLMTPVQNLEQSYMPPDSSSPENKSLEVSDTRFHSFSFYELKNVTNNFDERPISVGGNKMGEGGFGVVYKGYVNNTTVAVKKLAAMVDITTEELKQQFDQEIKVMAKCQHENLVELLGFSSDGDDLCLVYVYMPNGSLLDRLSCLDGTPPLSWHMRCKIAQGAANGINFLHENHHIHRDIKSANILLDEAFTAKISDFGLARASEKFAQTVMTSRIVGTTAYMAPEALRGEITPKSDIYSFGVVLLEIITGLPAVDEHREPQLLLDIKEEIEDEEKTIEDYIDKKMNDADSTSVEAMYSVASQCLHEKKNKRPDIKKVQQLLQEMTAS
# [13] = target: T3, Interleukin-1 receptor-associated kinase 4 (Homo sapiens); details: at 1 µM
# [14] = target: Leucine-rich repeat serine/threonine-protein kinase 2 (Homo sapiens) (UniProt Q5S007); details: at 0.1 µM
# [15] = target: Leucine-rich repeat serine/threonine-protein kinase 2 (Homo sapiens) (UniProt Q5S007); details: at 1 µM
# [16] = tested on: Leucine-rich repeat serine/threonine-protein kinase 2 (Homo sapiens), Q5S007 [G2019S]; details: at 0.1 µM
# [17] = tested on: Leucine-rich repeat serine/threonine-protein kinase 2 (Homo sapiens), Q5S007 [G2019S]; details: at 1 µM
# Serine/threonine-protein kinase B-raf (Homo sapiens), sequence (P15056 whole entry): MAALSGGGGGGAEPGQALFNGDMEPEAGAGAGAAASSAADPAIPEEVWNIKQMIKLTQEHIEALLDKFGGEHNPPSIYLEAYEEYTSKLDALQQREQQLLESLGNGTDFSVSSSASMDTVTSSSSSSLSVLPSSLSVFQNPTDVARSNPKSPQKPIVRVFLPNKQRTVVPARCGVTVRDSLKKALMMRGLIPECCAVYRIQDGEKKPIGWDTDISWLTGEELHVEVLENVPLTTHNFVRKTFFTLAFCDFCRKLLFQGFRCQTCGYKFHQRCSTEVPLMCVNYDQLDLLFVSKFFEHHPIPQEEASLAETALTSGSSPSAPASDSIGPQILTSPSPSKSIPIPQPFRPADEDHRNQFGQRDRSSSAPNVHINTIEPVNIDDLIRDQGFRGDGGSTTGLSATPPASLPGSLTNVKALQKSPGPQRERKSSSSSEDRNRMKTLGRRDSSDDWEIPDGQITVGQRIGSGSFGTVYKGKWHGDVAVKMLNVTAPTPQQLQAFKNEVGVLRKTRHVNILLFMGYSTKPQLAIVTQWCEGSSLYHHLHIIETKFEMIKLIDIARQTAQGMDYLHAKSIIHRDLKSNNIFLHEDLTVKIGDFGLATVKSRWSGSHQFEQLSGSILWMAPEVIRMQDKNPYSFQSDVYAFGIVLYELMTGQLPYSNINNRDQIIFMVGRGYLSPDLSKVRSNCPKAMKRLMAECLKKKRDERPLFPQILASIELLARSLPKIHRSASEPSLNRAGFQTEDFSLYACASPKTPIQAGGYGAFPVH
# Leucine-rich repeat serine/threonine-protein kinase 2 (Homo sapiens), sequence (Q5S007 whole entry): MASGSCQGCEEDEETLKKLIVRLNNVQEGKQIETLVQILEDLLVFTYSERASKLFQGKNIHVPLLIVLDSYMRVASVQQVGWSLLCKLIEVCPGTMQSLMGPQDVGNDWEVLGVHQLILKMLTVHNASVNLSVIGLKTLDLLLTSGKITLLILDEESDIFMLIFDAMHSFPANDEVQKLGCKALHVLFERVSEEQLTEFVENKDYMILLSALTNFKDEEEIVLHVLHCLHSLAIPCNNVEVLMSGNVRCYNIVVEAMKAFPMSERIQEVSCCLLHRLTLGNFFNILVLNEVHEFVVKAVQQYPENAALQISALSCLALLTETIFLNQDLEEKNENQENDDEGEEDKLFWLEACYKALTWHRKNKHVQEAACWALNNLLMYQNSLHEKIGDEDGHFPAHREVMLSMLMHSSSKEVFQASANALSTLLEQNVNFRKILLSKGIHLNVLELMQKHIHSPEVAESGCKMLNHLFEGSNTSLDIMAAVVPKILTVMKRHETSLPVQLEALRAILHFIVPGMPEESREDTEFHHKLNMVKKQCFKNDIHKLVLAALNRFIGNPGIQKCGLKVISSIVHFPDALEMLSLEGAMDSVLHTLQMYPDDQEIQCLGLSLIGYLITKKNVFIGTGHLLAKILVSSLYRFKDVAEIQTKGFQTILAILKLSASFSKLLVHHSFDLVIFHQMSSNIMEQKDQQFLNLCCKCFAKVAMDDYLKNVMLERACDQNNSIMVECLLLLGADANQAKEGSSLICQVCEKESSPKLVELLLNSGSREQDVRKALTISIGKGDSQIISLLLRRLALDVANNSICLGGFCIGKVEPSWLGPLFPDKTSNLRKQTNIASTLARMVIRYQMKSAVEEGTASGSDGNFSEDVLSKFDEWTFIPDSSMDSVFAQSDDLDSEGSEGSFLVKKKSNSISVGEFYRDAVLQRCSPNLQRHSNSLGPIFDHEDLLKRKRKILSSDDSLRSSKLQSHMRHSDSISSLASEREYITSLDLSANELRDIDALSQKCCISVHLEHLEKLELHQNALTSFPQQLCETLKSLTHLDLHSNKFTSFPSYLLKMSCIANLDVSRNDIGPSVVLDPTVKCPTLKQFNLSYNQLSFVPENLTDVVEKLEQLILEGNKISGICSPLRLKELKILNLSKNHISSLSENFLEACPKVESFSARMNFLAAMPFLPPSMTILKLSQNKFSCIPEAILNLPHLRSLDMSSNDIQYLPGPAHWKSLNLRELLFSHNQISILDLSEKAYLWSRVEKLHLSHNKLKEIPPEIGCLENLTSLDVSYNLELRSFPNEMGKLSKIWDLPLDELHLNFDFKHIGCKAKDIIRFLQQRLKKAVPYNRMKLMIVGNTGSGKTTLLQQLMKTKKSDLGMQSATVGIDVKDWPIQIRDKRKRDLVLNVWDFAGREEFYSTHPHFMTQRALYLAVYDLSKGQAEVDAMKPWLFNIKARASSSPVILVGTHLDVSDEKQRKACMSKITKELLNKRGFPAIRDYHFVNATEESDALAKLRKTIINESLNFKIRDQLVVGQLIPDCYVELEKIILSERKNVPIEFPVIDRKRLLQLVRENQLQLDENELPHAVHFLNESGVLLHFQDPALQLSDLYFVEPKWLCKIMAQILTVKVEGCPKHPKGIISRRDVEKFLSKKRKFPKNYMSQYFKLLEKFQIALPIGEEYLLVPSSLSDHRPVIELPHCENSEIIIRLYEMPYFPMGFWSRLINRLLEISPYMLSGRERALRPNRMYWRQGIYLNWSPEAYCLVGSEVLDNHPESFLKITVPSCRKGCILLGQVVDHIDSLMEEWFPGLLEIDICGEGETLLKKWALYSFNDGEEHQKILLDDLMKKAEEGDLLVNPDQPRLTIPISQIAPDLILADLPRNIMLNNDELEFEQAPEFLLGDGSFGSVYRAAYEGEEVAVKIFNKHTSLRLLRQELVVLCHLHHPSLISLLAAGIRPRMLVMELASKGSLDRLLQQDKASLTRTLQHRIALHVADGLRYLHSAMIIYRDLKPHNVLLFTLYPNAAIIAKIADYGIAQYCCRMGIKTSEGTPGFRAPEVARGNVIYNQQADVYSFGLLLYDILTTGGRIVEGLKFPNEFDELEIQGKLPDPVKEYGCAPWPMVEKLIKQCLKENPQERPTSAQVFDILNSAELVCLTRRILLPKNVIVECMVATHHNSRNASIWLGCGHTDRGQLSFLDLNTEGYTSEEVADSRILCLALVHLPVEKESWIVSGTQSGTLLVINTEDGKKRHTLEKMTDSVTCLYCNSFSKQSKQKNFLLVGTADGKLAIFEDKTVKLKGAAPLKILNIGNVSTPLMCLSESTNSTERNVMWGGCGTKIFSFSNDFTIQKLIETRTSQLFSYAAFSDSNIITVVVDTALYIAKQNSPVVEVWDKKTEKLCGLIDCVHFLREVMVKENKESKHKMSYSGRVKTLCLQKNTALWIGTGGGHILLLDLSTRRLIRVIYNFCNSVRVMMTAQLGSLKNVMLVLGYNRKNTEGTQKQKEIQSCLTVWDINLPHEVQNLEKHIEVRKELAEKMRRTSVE
# RAF proto-oncogene serine/threonine-protein kinase (Homo sapiens), sequence (P04049 whole entry): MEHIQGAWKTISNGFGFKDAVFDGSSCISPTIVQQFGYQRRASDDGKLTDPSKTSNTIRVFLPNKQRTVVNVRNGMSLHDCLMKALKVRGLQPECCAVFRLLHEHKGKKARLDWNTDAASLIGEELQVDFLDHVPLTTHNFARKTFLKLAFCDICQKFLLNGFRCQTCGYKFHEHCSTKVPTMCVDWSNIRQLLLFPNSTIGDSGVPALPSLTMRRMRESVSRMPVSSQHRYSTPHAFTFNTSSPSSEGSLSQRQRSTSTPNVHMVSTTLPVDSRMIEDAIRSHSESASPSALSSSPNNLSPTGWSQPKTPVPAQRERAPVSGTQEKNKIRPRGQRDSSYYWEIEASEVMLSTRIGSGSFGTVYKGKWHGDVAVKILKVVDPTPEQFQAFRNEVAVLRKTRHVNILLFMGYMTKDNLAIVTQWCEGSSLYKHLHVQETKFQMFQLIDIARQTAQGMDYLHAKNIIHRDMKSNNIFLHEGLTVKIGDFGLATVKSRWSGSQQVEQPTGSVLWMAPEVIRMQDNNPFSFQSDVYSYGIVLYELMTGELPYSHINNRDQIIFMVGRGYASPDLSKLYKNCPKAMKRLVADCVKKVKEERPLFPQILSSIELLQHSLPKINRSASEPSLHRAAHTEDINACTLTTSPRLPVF
# Serine/threonine-protein kinase B-raf (Homo sapiens), P15056 [V600E], sequence (P15056 whole entry V600E): as the sequence (P15056 whole entry) above, with V600E counted along it
# Tyrosine-protein kinase Yes (Homo sapiens), sequence (P07947 2-543 limits assumed): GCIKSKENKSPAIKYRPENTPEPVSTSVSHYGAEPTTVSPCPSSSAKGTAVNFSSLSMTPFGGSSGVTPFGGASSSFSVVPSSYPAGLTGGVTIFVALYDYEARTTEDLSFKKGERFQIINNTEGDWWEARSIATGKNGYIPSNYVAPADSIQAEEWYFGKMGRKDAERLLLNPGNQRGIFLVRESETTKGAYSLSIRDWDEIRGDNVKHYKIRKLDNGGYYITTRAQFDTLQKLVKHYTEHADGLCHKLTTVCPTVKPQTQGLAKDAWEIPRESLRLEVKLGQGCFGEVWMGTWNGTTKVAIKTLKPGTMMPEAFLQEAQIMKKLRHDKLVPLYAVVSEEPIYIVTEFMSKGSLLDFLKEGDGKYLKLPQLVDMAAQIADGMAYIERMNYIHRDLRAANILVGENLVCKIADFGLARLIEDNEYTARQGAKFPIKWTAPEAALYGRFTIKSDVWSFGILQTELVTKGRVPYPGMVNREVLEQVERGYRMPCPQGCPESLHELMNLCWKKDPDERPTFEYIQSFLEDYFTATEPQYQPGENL
# Leucine-rich repeat serine/threonine-protein kinase 2 (Homo sapiens), Q5S007 [G2019S], sequence (Q5S007 whole entry G2019S): as the sequence (Q5S007 whole entry) above, with G2019S counted along it
Compound,inhibition [1] [%],inhibition [2] [%],inhibition [3] [%],inhibition [4] [%],inhibition [5] [%],inhibition [6] [%],inhibition [7] [%],inhibition [8] [%],inhibition [9] [%],inhibition [10] [%],inhibition [11] [%],inhibition [12] [%],inhibition [13] [%],inhibition [14] [%],inhibition [15] [%],inhibition [16] [%],inhibition [17] [%]
NC(=O)c1cccc(Nc2nccc(Nc3cccc(F)c3)n2)c1,57,4.5,22.5,-0.99,4.21,0.82,3.59,1.61,3.25,0.33,-1.43,0.1,2.52,-0.11,10,1.9,18.2
O=S(=O)(CCOCc1ccc(-c2ccc3ncnc(Nc4ccc(OCc5cccc(F)c5)c(Cl)c4)c3c2)o1)c1ccccc1,-0.33,-1.93,2.61,-5.44,0.81,2.33,3.21,2.43,3.05,-0.94,-1.29,0.22,0.93,4.19,9.06,6.55,10.3
Nc1nccc(C#Cc2cncnc2Nc2ccc(OCc3cccc(F)c3)c(Cl)c2)n1,3.66,-0.62,5.85,1.97,3.29,3.49,6.72,3.75,5.29,-0.89,-0.28,0.44,2.48,7.72,11.1,8.54,14
COc1cc2ncnc(Nc3ccc(C)c(O)c3)c2cc1OC,34.5,8.25,42,3.61,1.79,8.83,10,7.72,9.15,1.3,-1.36,4.09,2.62,1.75,8.77,4.67,18.3
CCS(=O)(=O)c1ccc(OC)c(Nc2ncc(-c3cccc(OC)c3)o2)c1,40.6,34.5,80.2,-1.53,-2.95,1.82,5.54,1.52,4.88,5.24,-3.45,-4.04,2.08,5.57,20.2,7.7,42.6
Nc1nccc(-c2c(-c3ccc(F)cc3)nn3cc(C(F)(F)F)ccc23)n1,1.24,0.91,1.92,-0.68,-1.16,0.06,0.3,0.14,-0.28,-3.59,-7.59,0.57,0.46,6.4,7.9,6.54,5.03
NC(=O)c1sc(-n2cnc3ccccc32)cc1OCc1ccccc1Br,1.89,2.41,7.85,-2.78,-2.62,5.54,6.15,4.91,3.77,3.4,-0.55,1.39,2.57,1.66,10.8,4.94,19.3
